Data on 30 compounds can be found in PubChem BioAssay AID488966 (Southern Research Specialized Biocontainment Screening …, 2010).

Values joined by “and” are separate entries in the source; they are usually repeats but may differ in a detail not shown here. Equal values may be shown once. About 55 (0.02%) of roughly 340,000 compounds were called active.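 Rule for the calls: active = phage lysis inhibition, versus mean bacterial control, above a set limit; inconclusive = no clear call, values can overlap the other calls; inactive = the rest.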 Not all results are given here. Entries with a potency or affinity are not part of this list.

A short description of this assay: inhibition of K1F phage lysis, E. coli UTI89, bacterial capsule biogenesis inhibitors, alamar blue (AID 488966).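 Note: capsule biogenesis inhibitors block K1F phage lysis so surviving cells raise fluorescence; higher fluorescence means more inhibition of phage lysis.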 As to conditions: 2 h; inhibition: at 100 µM, stronger effect = higher value unless noted; series mostly up to 300 µM. (In general: Resazurin is reduced to fluorescent resorufin, in cell work by metabolically active cells.)
For orientation: inhibition means the change of the read-out against control, counted positive when it falls. On to `CC(=O)NC1=NN(C(C)=O)C(C)(c2cccnc2)S1` (stereo not given), for which the inhibition was 0.35% (inactive).

`CCS(=O)(=O)C1=NN2C(=N)/C(=C\c3ccc(SCc4ccco4)o3)C(=O)N=C2S1`: the inhibition is -0.03% (inactive).

`CCCCCCn1c(N2CCN(c3cccc(Cl)c3)CC2)nc2c1c(=O)[nH]c(=O)n2C`: the inhibition is -0.58% (inactive).

For `N=C(N)c1ccc(O)cc1`, the inhibition was -1.49% (inactive).

Regarding `C[C@H](CO)N1C[C@H](C)[C@@H](CN(C)Cc2ccc(C(=O)O)cc2)Oc2c(NS(=O)(=O)c3ccccc3)cccc2C1=O`, the inhibition was 0.71% (inactive).

Consider `CCCOc1ccc(C2c3c(oc4ccccc4c3=O)C(=O)N2CCCN2CCOCC2)cc1` (stereo not given), for which the inhibition is 3.1% (inactive).

On to `CC(C)C(NC(=O)c1ccccc1F)C(=O)OCC(=O)c1ccc(F)cc1` (stereo not given), for which the inhibition is -0.86% (inactive).

For `Brc1c(OCCOCCn2cncn2)ccc2ccccc12`, the inhibition was -1.02% (inactive).

For `COc1ccc(C(=O)Nc2nc3ccc(OC)cc3s2)cc1`, the inhibition was 0.38% (inactive).

On to `c1ccc2c(-c3cncc4ccccc34)cncc2c1`, for which the inhibition is 0.59% (inactive).

With `N=C(N)c1ccccc1`, the inhibition is 3.36% (inactive) and 4.08% (inactive).

Consider `Cc1cccc(OCC(=O)Nc2ccc(C(=O)Nc3ccccc3C(=O)O)cc2)c1C`, for which the inhibition was 1.06% [at 50 µM, stronger effect = higher value] (inactive).

For `Cn1c(N)c(C(=O)Nc2cccc(Cl)c2)c(=O)n(C)c1=O`, the inhibition is 0.32% (inactive).

Turning to `O=C(CSc1nc2c(cnn2-c2ccccc2)c(=O)[nH]1)NC1CCS(=O)(=O)C1` (stereo not given), the inhibition is -0.1% (inactive).

`COc1ccc(NC(=O)C(C)N2c3cccc4cccc(c34)S2(=O)=O)cc1` (stereo not given): the inhibition is 4.61% (inactive).

Take `Cc1ccc(C(=O)N2CCN(S(C)(=O)=O)C2)cc1`: the inhibition was 3.27% (inactive).

With `O=C(COc1ccc2c(-c3ccccc3)cc(=O)oc2c1)NCCCn1ccnc1`, the inhibition was -2.78% (inactive).

For `Cc1ccc(Sc2ncccc2C(=O)NCc2cc([N+](=O)[O-])ccc2O)cc1C`, the inhibition result is “inactive”.

As to `CC1=C(C(=O)OCC(C)C)C23C(=O)c4ccccc4C2(O1)OC(N)=C3C#N` (stereo not given), the inhibition is 0.06% (inactive).

Turning to `CCOC(=O)c1ccc2[nH]c3c(c2c1)CCCC3`, the inhibition is 0.13% (inactive).

With `O=C(Cc1ccsc1)Nc1ccc2c(c1)OCO2`, the inhibition is 0.48% [at 50 µM, stronger effect = higher value] (inactive).

For the compound `O=C(COC(=O)c1ccccc1[N+](=O)[O-])Nc1cccnc1Cl`, the inhibition is 0.32% [at 50 µM, stronger effect = higher value] (inactive).

For `CN(C)S(=O)(=O)c1ccc(C(=O)N(c2ccccn2)c2ccccn2)cc1`, the inhibition is 0.22% (inactive).

For `COC(=O)Nc1nc(Sc2ncc(C(F)(F)F)cc2Cl)n[nH]1`, the inhibition is 1.11% (inactive).

With `NC(N)=N/N=C/c1ccc(OCc2ccc(Cl)cc2)cc1`, the inhibition was -12.3% (inactive).

Take `COc1ccc(CC(=O)Nc2ccc(N3CCOCC3)cc2)cc1OC`: the inhibition was -0.16% (inactive).

Consider `COc1ccc(C2=CSC3=C(C(=O)c4cccc(S(=O)(=O)N(C)C)c4)CCN23)cc1`, for which the inhibition is 0.33% (inactive).

For `COc1ccc(C(=O)OCC(=O)NCC2CCCCC2)cc1F`, the inhibition was -0.21% [at 50 µM, stronger effect = higher value] (inactive).

On to `CCOc1ccc(C(=O)NN2C(=O)C3C4C=CC(O4)C3C2=O)cc1` (stereo not given), for which the inhibition was 0.49% (inactive).

Regarding `O=C(CCCc1nc2ccccc2s1)Nc1ccc(N2CCOCC2)cc1`, the inhibition is 0.19% (inactive).
